Measurements published in PubChem BioAssay (EPA / NIEHS).
“And” between values parts separate entries of the source, which are not always exact repeats. Equal entries are not always repeated. More than one record can exist for a structure, and the calls need not agree. The source made the active and inactive calls. The calls were made as follows: active = hit-call score of the fitted dose curve at least 0.9, where 1 is the maximum; inactive = score below 0.9.

Test: CCTE_Shafer_MEA_dev_correlation_coefficient_mean: CCTE's Neural Network Formation Assay for Mean Correlation Coefficient, Shafer Lab (AID 2284093);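 as to AC50: well mean pairwise spike train correlation integrated as AUC over recording days 5 to 12; potency fitted for loss of correlation relative to DMSO vehicle wells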
Conditions: not given
In short: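 Spontaneous activity recorded on days 5, 7, 9 and 12 post-plating; pairwise spike correlations are averaged across active electrodes and collapsed to an area-under-curve. Rat cortical cultures are dosed from plating through 12 days, with compound renewed at media changes.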
For `O=C(O)C(F)(F)C(F)(F)C(F)(F)C(F)(F)C(F)(F)C(F)(F)C(F)(F)C(F)(F)C(F)(F)C(F)(F)F`, the outcome was “inactive”.
With `O=C(O)C(F)(F)C(F)(F)C(F)(F)C(F)(F)C(F)(F)C(F)(F)F` the outcome was “inactive”.
With `COP(=O)(OC)O/C(=C\Cl)c1cc(Cl)c(Cl)cc1Cl` the outcome was “inactive”.
For `Cn1sc(Cl)cc1=O`, the AC50 was 4.5 µM (active).
In the case of `C=C(C)C(=O)[O][Sn]([CH2]CCC)([CH2]CCC)[CH2]CCC`, the AC50 is reported as 0.0288 µM (active).
In the case of `CC(=O)[O][Hg][c]1ccccc1`, the AC50 is reported as 0.0159 µM (active).
For `CCOP(=S)(OCC)Oc1nc(Cl)c(Cl)cc1Cl`, the AC50 was 23.5 µM (active) and 15 µM (active) and 20.4 µM (active).
In the case of `O=C1C2(Cl)C3(Cl)C4(Cl)C(Cl)(Cl)C5(Cl)C3(Cl)C1(Cl)C5(Cl)C24Cl` (stereo unspecified), the AC50 is reported as 1.15 µM (active).
For `ClC1(Cl)C2(Cl)C3(Cl)C4(Cl)C(Cl)(Cl)C5(Cl)C3(Cl)C1(Cl)C5(Cl)C24Cl` (stereo unspecified), the AC50 was 2.41 µM (active).
For `CCC(=O)C(CC(C)N(C)C)(c1ccccc1)c1ccccc1` (stereo unspecified), the AC50 was 7.25 µM (active).
In the case of `CC(C)(C)c1cc(O)ccc1O`, the AC50 is reported as 6.2 µM (active).

Test: UKN2_HCS_IMR90_neural_migration: University of Konstanz (UKN) Leist Lab Neural Crest Cell Migration Assay in human induced IMR90 Pluripotent Stem Cells (UKN2) (AID 2284204)
Conditions: actives raise or lower the signal
In short: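 Migration of human IMR90-derived neural crest cells into a stopper-defined gap is imaged after 24 h chemical treatment. Activity is fitted bidirectionally relative to DMSO.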
For `COP(=O)(OC)O/C(=C\Cl)c1cc(Cl)c(Cl)cc1Cl`, the outcome was “inactive”.
With `C=C(C)C(=O)[O][Sn]([CH2]CCC)([CH2]CCC)[CH2]CCC` the AC50 was 168 nM (active).
For `CCOP(=S)(OCC)Oc1nc(Cl)c(Cl)cc1Cl`, the outcome was “inactive”.
For `O=C1C2(Cl)C3(Cl)C4(Cl)C(Cl)(Cl)C5(Cl)C3(Cl)C1(Cl)C5(Cl)C24Cl` (stereo unspecified), the AC50 was 2170 nM (active).

Test: UKN4_HCS_LUHMES_neurite_outgrowth: University of Konstanz (UKN) Leist Lab Neurite Outgrowth Assay in human LUHMES cells (UKN4) (AID 2284206)
Conditions: actives raise or lower the signal
In short: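 Human LUHMES neuronal precursors, differentiated 2 days then replated without cAMP and GDNF, exposed to compounds for 24 h. Neurite area imaged by high-content microscopy after calcein-AM live staining; Hoechst H-33342 for viability; bidirectional fit versus DMSO.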
In the case of `C=C(C)C(=O)[O][Sn]([CH2]CCC)([CH2]CCC)[CH2]CCC`, the AC50 is reported as 97.7 nM (active).
For `CCOP(=S)(OCC)Oc1nc(Cl)c(Cl)cc1Cl`, the AC50 was 218000 nM (active).
For `O=C1C2(Cl)C3(Cl)C4(Cl)C(Cl)(Cl)C5(Cl)C3(Cl)C1(Cl)C5(Cl)C24Cl` (stereo unspecified), the AC50 was 3440 nM (active).

Test: CCTE_Mundy_HCI_Cortical_Synap_Neur_Matur_NeuriteSpotCountPerNeuriteLength: CCTE's Synaptogenesis and Neurite Maturation Assay in rat cortical cells for Neurite Spot Count per Neurite Length, Mundy Lab (AID 2284210)
Conditions: not given
In short: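 Primary rat cortical neurons, compound exposure DIV 7–12, 288.33 h endpoint. Hoechst, anti-MAP2 and anti-synaptophysin labelling; neurite-associated puncta per neurite length scored by automated imaging relative to DMSO controls.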
In the case of `COP(=O)(OC)O/C(=C\Cl)c1cc(Cl)c(Cl)cc1Cl`, the outcome is reported as “inactive”.
For `C=C(C)C(=O)[O][Sn]([CH2]CCC)([CH2]CCC)[CH2]CCC`, the AC50 was 60.7 nM (active).
For `CCOP(=S)(OCC)Oc1nc(Cl)c(Cl)cc1Cl`, the AC50 was 50000 nM (active) and the outcome was “inactive”.
With `O=C1C2(Cl)C3(Cl)C4(Cl)C(Cl)(Cl)C5(Cl)C3(Cl)C1(Cl)C5(Cl)C24Cl` (stereo unspecified) the outcome was “inactive”.

Test: CCTE_Mundy_HCI_Cortical_Synap_Neur_Matur_BPCount: CCTE's Synaptogenesis and Neurite Maturation Assay in rat cortical cells for Branch Point Count, Mundy Lab (AID 2284211)
Conditions: not given
In short: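 Rat primary cortical cultures, AraC added DIV 5; chemicals dosed DIV 7 through DIV 12. Fixed cells stained for MAP2, synaptophysin and Hoechst; neurite branch points counted by automated high-content imaging, fitted relative to DMSO.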
With `COP(=O)(OC)O/C(=C\Cl)c1cc(Cl)c(Cl)cc1Cl` the outcome was “inactive”.
For `C=C(C)C(=O)[O][Sn]([CH2]CCC)([CH2]CCC)[CH2]CCC`, the AC50 was 79.9 nM (active).
For `CCOP(=S)(OCC)Oc1nc(Cl)c(Cl)cc1Cl`, the AC50 was 26700 nM (active).
With `O=C1C2(Cl)C3(Cl)C4(Cl)C(Cl)(Cl)C5(Cl)C3(Cl)C1(Cl)C5(Cl)C24Cl` (stereo unspecified) the AC50 was 22700 nM (active).

Test: CCTE_Mundy_HCI_Cortical_NOG_NeuriteCount: CCTE's Neurite Outgrowth Assay in rat cortical cells for Neurite Count, Mundy Lab (AID 2284212);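 also: cells fixed about two days after chemical exposure began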
Conditions: not given
In short: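 Neurite number per cell from high-content imaging of betaIII-tubulin immunostaining, with Hoechst nuclear counterstain.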
With `COP(=O)(OC)O/C(=C\Cl)c1cc(Cl)c(Cl)cc1Cl` the AC50 was 34 µM (active) and 32.9 µM (active).
With `C=C(C)C(=O)[O][Sn]([CH2]CCC)([CH2]CCC)[CH2]CCC` the AC50 was 0.123 µM (active).
In the case of `CCOP(=S)(OCC)Oc1nc(Cl)c(Cl)cc1Cl`, the AC50 is reported as 32.4 µM (active).
In the case of `O=C1C2(Cl)C3(Cl)C4(Cl)C(Cl)(Cl)C5(Cl)C3(Cl)C1(Cl)C5(Cl)C24Cl` (stereo unspecified), the AC50 is reported as 22.7 µM (active).

Test: CCTE_Mundy_HCI_Cortical_NOG_NeuriteLength: CCTE's Neurite Outgrowth Assay in rat cortical cells for Neurite Length, Mundy Lab (AID 2284213);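 also: neurites imaged about 48 to 50 h after chemical exposure began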
Conditions: not given
In short: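 Neurite length was read by high-content imaging of βIII-tubulin-labelled neurites in rat primary cortical cultures. Activity was fitted relative to DMSO.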
In the case of `COP(=O)(OC)O/C(=C\Cl)c1cc(Cl)c(Cl)cc1Cl`, the AC50 is reported as 32.5 µM (active) and 31.3 µM (active).
In the case of `C=C(C)C(=O)[O][Sn]([CH2]CCC)([CH2]CCC)[CH2]CCC`, the AC50 is reported as 89.3 nM (active).
In the case of `CCOP(=S)(OCC)Oc1nc(Cl)c(Cl)cc1Cl`, the AC50 is reported as 32 µM (active) and 33.4 µM (active).
For `O=C1C2(Cl)C3(Cl)C4(Cl)C(Cl)(Cl)C5(Cl)C3(Cl)C1(Cl)C5(Cl)C24Cl` (stereo unspecified), the AC50 was 16700 nM (active).

Test: CCTE_Mundy_HCI_Cortical_Synap_Neur_Matur_NeuriteLength: CCTE's Synaptogenesis and Neurite Maturation Assay in rat cortical cells for Neurite Length, Mundy Lab (AID 2284214)
Conditions: not given
In short: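 Rat primary cortical cultures, AraC added DIV 5, dosed DIV 7 through DIV 12 […]. Fixed, MAP2/synaptophysin immunostained with Hoechst; neurite length by high-content imaging, fitted in positive direction versus DMSO.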
For `COP(=O)(OC)O/C(=C\Cl)c1cc(Cl)c(Cl)cc1Cl`, the outcome was “inactive”.
With `C=C(C)C(=O)[O][Sn]([CH2]CCC)([CH2]CCC)[CH2]CCC` the AC50 was 161 nM (active).
For `CCOP(=S)(OCC)Oc1nc(Cl)c(Cl)cc1Cl`, the AC50 was 31.2 µM (active) and 29 µM (active).
In the case of `O=C1C2(Cl)C3(Cl)C4(Cl)C(Cl)(Cl)C5(Cl)C3(Cl)C1(Cl)C5(Cl)C24Cl` (stereo unspecified), the AC50 is reported as 21500 nM (active).

Test: CCTE_Mundy_HCI_Cortical_Synap_Neur_Matur_NeuriteSpotCountPerNeuron: CCTE's Synaptogenesis and Neurite Maturation Assay in rat cortical cells for Neurite Spot Count per Neuron Count, Mundy Lab (AID 2284215)
Conditions: not given
In short: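 High-content imaging counts synaptophysin puncta along MAP2-labelled neurites per neuron after chemical exposure of rat cortical cells from DIV 7 to termination at DIV 12 (AraC added DIV 5). Loss of signal relative to DMSO.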
With `COP(=O)(OC)O/C(=C\Cl)c1cc(Cl)c(Cl)cc1Cl` the outcome was “inactive”.
For `C=C(C)C(=O)[O][Sn]([CH2]CCC)([CH2]CCC)[CH2]CCC`, the AC50 was 59.7 nM (active).
With `CCOP(=S)(OCC)Oc1nc(Cl)c(Cl)cc1Cl` the AC50 was 50 µM (active) and 24.7 µM (active).
In the case of `O=C1C2(Cl)C3(Cl)C4(Cl)C(Cl)(Cl)C5(Cl)C3(Cl)C1(Cl)C5(Cl)C24Cl` (stereo unspecified), the AC50 is reported as 20700 nM (active).

Test: TAMU_PeakParms_SingleDonor1434_Chronotropy: Texas A&M University (TAMU) 1.5-hr Human Induced Pluripotent Stem Cell (iPSC)-derived Cardiomyocytes Calcium (Ca+2) Flux Assay for Cardiotoxicity: Chronotropy (changes in peak frequency) (AID 2284217)
Conditions: actives raise or lower the signal
In short: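 iPSC-derived cardiomyocytes (single donor 1434) dosed at 0.2, 1, 10 and 100 uM in 0.5% DMSO for 1.5 h at 37C; Ca2+ dye fluorescence gave average beat frequency. Zero-beat points removed; bidirectional fit versus DMSO, POD as EC05.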
With `ClC(Cl)=C(Cl)C(Cl)=C(Cl)Cl` the outcome was “inactive”.
For `CCOP(=S)(OCC)Oc1nc(Cl)c(Cl)cc1Cl`, the outcome was “inactive”.
With `Oc1cccc2cccnc12` the outcome was “inactive”.
For `CC(C)(C)c1cc(O)ccc1O`, the outcome was “inactive”.

Test: CCTE_Mundy_HCI_Cortical_Synap_Neur_Matur_SynapseCount: CCTE's Synaptogenesis and Neurite Maturation Assay in rat cortical cells for Synapse Count, Mundy Lab (AID 2284218)
Conditions: not given
In short: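 Rat primary cortical cultures, AraC at DIV 5, chemical dosing DIV 7 to DIV 12 (288.33 h). Fixed cells stained for MAP2, synaptophysin and Hoechst; synapses per neuron counted by high-content imaging, loss of signal versus DMSO.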
For `COP(=O)(OC)O/C(=C\Cl)c1cc(Cl)c(Cl)cc1Cl`, the outcome was “inactive”.
With `C=C(C)C(=O)[O][Sn]([CH2]CCC)([CH2]CCC)[CH2]CCC` the AC50 was 67.2 nM (active).
For `CCOP(=S)(OCC)Oc1nc(Cl)c(Cl)cc1Cl`, the AC50 was 50 µM (active) and 27.4 µM (active).
With `O=C1C2(Cl)C3(Cl)C4(Cl)C(Cl)(Cl)C5(Cl)C3(Cl)C1(Cl)C5(Cl)C24Cl` (stereo unspecified) the AC50 was 19300 nM (active).
